Laboratory results from PubChem BioAssay AID602144 (Vanderbilt Specialized Chemistry Center, 2011).
Several values for one entry are separate records, joined by “and”; a condition that tells them apart may be missing. Equal values may be shown once. Activity calls are given as the source filed them. Rule as the data show it: active = remaining activity below about 50%; inactive = the rest.

What follows are compounds tested against Phospholipase D1 (Homo sapiens) (UniProt Q13393) (assay: PLD1 inhibitors in cells, Calu-1 cells, single concentration (AID 602144;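 also: tested at 200 nM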)). Conditions: cellular PLD1 activity, hits give low values.
Sequence of Phospholipase D1 (Homo sapiens) (Q13393 whole entry, looked up): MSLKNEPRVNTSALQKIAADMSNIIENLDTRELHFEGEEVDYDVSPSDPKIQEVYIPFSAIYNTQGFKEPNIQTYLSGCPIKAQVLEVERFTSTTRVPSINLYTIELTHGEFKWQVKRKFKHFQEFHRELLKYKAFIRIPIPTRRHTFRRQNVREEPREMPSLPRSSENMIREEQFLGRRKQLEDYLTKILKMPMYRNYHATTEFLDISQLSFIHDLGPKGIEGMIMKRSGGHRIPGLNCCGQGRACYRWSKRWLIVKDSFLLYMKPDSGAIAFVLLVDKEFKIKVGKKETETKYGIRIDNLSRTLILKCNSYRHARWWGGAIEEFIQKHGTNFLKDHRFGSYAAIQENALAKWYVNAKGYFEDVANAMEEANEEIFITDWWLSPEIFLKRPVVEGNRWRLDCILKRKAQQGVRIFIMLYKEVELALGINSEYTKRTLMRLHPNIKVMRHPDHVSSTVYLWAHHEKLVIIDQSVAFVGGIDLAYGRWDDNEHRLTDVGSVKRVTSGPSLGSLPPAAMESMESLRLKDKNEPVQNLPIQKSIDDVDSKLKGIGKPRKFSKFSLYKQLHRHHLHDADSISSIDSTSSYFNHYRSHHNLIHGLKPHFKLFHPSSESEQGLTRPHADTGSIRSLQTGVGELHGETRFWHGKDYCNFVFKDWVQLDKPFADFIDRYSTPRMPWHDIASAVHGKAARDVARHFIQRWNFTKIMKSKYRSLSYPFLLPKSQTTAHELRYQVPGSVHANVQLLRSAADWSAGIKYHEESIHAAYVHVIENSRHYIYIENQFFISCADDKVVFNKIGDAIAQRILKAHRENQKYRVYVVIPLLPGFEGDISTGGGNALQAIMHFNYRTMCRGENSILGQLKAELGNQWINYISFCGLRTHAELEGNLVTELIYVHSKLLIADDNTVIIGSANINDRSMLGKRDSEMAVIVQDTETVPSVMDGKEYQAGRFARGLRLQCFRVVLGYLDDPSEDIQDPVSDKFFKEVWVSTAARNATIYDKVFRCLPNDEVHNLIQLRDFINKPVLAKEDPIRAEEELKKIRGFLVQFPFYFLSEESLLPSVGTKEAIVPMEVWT
Sequence of Phospholipase D1 (Homo sapiens) (Q13393 whole entry, looked up): as above

| SMILES | remaining activity |
| --- | --- |
| O=C(NCCN1CCC2(CC1)C(=O)NCN2c1cccc(F)c1)c1cnc2ccccc2c1 | 79% (inactive) |
| C[C@@H](CN1CCC2(CC1)C(=O)NCN2c1ccc(F)c(F)c1)NC(=O)c1cnc2ccccc2c1 | 5.04% (active) |
| O=C(NCCN1CCC2(CC1)C(=O)NCN2c1ccccc1)c1ccc2cc(F)ccc2c1 | 73.9% (inactive) |
| O=C(NCCN1CCC2(CC1)C(=O)NCN2c1cccc(F)c1)c1cccc(F)c1 | 100% (inactive) |
| O=C(NCCN1CCC2(CC1)C(=O)NCN2c1ccccc1)c1cc2cccnc2s1 | 51.1% (inactive) |
| O=C(NCCN1CCC2(CC1)C(=O)NCN2c1ccc(Cl)cc1)c1cc2cc(F)ccc2[nH]1 | 79.4% (inactive) |
| O=C(c1cccc(F)c1)N(CCN1CCC2(CC1)C(=O)NCN2c1cccc(F)c1)C(=O)c1cccc(F)c1 | 93.5% (inactive) |
| O=C(NCCN1CCC2(CC1)C(=O)NCN2c1ccccc1)c1cccc(Cl)n1 | 132% (inactive) |
| Cc1ccc(C(=O)NCCN2CCC3(CC2)C(=O)NCN3c2ccccc2)c(O)c1 | 89.1% (inactive) |
| O=C(CCN1CCC2(CC1)C(=O)NCN2c1ccccc1)Nc1ccc(Cl)cc1 | 122% (inactive) |
| CCCCCC(=O)NCCN1CCC2(CC1)C(=O)NCN2c1cccc(F)c1 | 109% (inactive) |
| O=C(NCCN1CCC2(CC1)C(=O)NCN2c1ccc(F)cc1)c1ccc2ccccc2c1 | 75.2% (inactive) |
| O=C(NCCN1CCC2(CC1)C(=O)NCN2c1cccc(F)c1)c1ccc(-c2ccccc2)cc1 | 93% (inactive) |
| CC(C)[C@@H](CN1CCC2(CC1)C(=O)NCN2c1ccccc1)NC(=O)c1cc2ccccc2[nH]1 | 1.51% (active) |
| O=C(NCCN1CCC2(CC1)C(=O)NCN2c1ccccc1)c1cccnn1 | 105% (inactive) |
| O=C(c1ccc2ccccc2c1)N1CCCC1CN1CCC(n2c(=O)[nH]c3ccccc32)CC1 (stereo unspecified) | 101% (inactive) and 112% (inactive) |
| CCOC(=O)CCN1CCC2(CC1)C(=O)NCN2c1ccccc1 | 83.2% (inactive) |
| O=C(COCc1ccccc1)NCCN1CCC2(CC1)C(=O)NCN2c1cccc(F)c1 | 108% (inactive) |

| SMILES | remaining activity |
| --- | --- |
| O=C(NCCN1CCC2(CC1)C(=O)NCN2c1ccc(F)c(F)c1)c1ccc(F)cc1 | 101% (inactive) |
| O=C(NCCN1CCC2(CC1)C(=O)NCN2c1ccc(F)cc1)c1ccc2cc(F)ccc2c1 | 94.6% (inactive) |
| O=C(NCCN1CCC2(CC1)C(=O)NCN2c1cccc(F)c1)c1cc(C(F)(F)F)ccc1C(F)(F)F | 86.3% (inactive) |
| O=C(NCCN1CCC2(CC1)C(=O)NCN2c1ccc(F)c(F)c1)c1cc2cc(F)ccc2[nH]1 | 69.1% (inactive) |
| O=C(CCCl)NCCN1CCC2(CC1)C(=O)NCN2c1cccc(F)c1 | 75.7% (inactive) |
| O=C(NCCN1CCC2(CC1)C(=O)NCN2c1ccc(F)cc1)c1ccc(F)cc1 | 78.2% (inactive) |
| O=C(c1ccc(F)c(F)c1)N1CCC[C@@H]1CN1CCC2(CC1)C(=O)NCN2c1ccccc1 | 93.7% (inactive) |
| O=C(NCCN1CCC2(CC1)C(=O)NCN2c1ccccc1)C1(c2ccccc2)CCC1 | 94.9% (inactive) |
| CCC(=O)N[C@@H](C)CN1CCC2(CC1)C(=O)NCN2c1ccccc1 | 93.3% (inactive) |
| CCCCCC(=O)N(CCN1CCC2(CC1)C(=O)NCN2c1cccc(F)c1)C(=O)CCCCC | 90.1% (inactive) |
| Cc1cccc(C(=O)N[C@@H](C)CN2CCC3(CC2)C(=O)NCN3c2ccccc2)c1 | 70% (inactive) |
| O=C(NCCN1CCC2(CC1)C(=O)NCN2c1ccccc1)c1cc(Br)c(Br)o1 | 66.9% (inactive) |
| O=C(NCCN1CCC2(CC1)C(=O)NCN2c1ccccc1)C1CCc2ccccc2C1 (stereo unspecified) | 103% (inactive) and 104% (inactive) |
| Nc1cccc(Cl)c1C(=O)NCCN1CCC2(CC1)C(=O)NCN2c1ccccc1 | 92.9% (inactive) |
| O=C(NCCN1CCC2(CC1)C(=O)NCN2c1ccc(F)cc1)c1cnc2ccccc2c1 | 60.5% (inactive) |
| C[C@@H](CN1CCC2(CC1)C(=O)NCN2c1ccc(F)c(F)c1)NC(=O)c1ccc(Cl)cc1 | 6.51% (active) |
| O=C(NCCN1CCC2(CC1)C(=O)NCN2c1ccccc1)C(c1ccccc1)c1ccccc1 | 99.2% (inactive) |
| O=C(c1ccc(F)c(F)c1)N1CCCC1CN1CCC(n2c(=O)[nH]c3ccccc32)CC1 (stereo unspecified) | 85.3% (inactive) and 91.1% (inactive) |
